From PubChem BioAssay
Tau fluor counter: counter-screen for tau fibril formation inhibitors; tau K18 P301L Alexa594 fluorescence, heparin fibrillization; Potency, µM (doses to about 57.7 µM); 280,000 tested, 0.93% active; AID 1463; note: nearly all actives have a fitted effect of over 55% in size
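Human K18 P301L tau (15 uM unlabeled plus 0.24 uM Alexa 594-labeled, final) in 100 mM sodium acetate pH 7 was mixed with compound and 20 uM heparin and incubated 6 hr at 37 C.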
Tau fibril FP: inhibitors of human tau fibril formation; Potency, µM (series often up to 57.7 µM), usual class: inhibitors; AID 1468; P10636; 280,000 tested, 0.39% active; K18 P301L tau heparin fibrillization, Alexa594 FP, 6 h; note: nearly all actives have a fitted effect of over 55% in size
Target sequence (P10636 561-689 P618L limits assumed): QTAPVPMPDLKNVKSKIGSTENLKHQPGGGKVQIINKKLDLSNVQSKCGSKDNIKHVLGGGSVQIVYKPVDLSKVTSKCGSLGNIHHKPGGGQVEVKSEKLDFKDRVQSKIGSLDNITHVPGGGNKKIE
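Heparin (20 uM) drove fibril formation of recombinant tau K18 P301L, 15 uM unlabeled with 0.24 uM Alexa 594 label, for 6 hr at 37 C in 100 mM sodium acetate pH 7. Fluorescence polarization (555/632 nm) read 1 hr after 30 uM ThT.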
Tau ThT inhib: tau fibrillization inhibition (ThT binding); P10636; recombinant tau K18 P301L (four-repeat tau fragment), heparin-induced fibrillization, ThT fluorescence; Potency, µM (highest dose often 57.4 µM), hits mostly inhibitors; 270,000 tested, 2.1% active; note: nearly all actives have a fitted effect of over 55% in size
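Tau K18 P301L fragment (15 uM unlabeled plus 0.24 uM Alexa 594-labeled) in 100 mM sodium acetate pH 7 with compound, fibrillization induced by 20 uM heparin for 6 hr at 37 C. Thioflavin T (30 uM) added, fluorescence read after 1 hr (ex 450, em 510 nm).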
TR SRC2 fluor cs: Texas Red fluorescence interference in TRb-SRC2 counter-screen | TRb/SRC2 Texas Red total fluorescence interference | Potency, µM (titrated, usually from 106 µM) | 280,000 tested, 0.29% active | AID 1479; active = well fitted curve in either direction with a large enough effect; inconclusive = small, poorly fitted or top-dose-only effect
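Human TRβ ligand-binding domain (0.6 uM) and Texas Red SRC2 peptide (20 nM) in Tris buffer with 1 uM T3 and 5% DMSO were incubated with pinned compound for 5 hr at ambient temperature. Total fluorescence was computed as S + 2P (555/632 nm).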
TRb-SRC2 inh: TRbeta-SRC2 interaction inhibition; P10828; TRbeta-SRC2 peptide binding, fluorescence polarization; receptor liganded with 1 µM T3; Potency, µM (titrated, usually from 106 µM), most hits filed as inhibitors; 280,000 tested, 0.065% active; AID 1469; note: nearly all actives have a fitted effect of over 50% in size
Target sequence (P10828 whole entry, looked up): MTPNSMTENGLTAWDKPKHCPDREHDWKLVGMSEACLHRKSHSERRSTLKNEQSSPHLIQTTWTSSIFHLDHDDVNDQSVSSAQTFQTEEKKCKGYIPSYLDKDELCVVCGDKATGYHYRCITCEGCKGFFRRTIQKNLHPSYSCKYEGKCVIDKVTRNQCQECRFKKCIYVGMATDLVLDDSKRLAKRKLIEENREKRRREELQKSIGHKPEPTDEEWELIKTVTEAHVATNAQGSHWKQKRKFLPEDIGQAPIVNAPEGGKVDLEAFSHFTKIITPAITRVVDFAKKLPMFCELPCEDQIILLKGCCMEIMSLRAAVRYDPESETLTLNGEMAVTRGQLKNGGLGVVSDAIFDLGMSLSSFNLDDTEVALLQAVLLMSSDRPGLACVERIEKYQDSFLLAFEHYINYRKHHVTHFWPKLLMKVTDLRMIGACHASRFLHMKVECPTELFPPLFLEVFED
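TRb LBD 0.6 uM + Texas Red SRC2 peptide 20 nM, 1 uM T3, Tris buffer w/ 5% DMSO; compound pinned, 5 h RT; FP read ex 555/em 632; normalized to unbound and bound controls.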
Hits are given with their value; i = inactive; ? = inconclusive; nt = no result given; [ ] = another dose, or the depositor's remark. In the library only some 3% were active in any assay of this set; here they are far more common. Unless noted, calls come from the whole dose curve; as a rule, active = well fitted curve in the direction sought with a large enough effect; inconclusive = small, poorly fitted or top-dose-only effect, or another doubt; inactive = no such curve, though single readings can be large; an effect the other way counts as inactive or inconclusive.

SMILES	Tau fluor counter	Tau fibril FP	Tau ThT inhib	TR SRC2 fluor cs	TRb-SRC2 inh
CSCC[C@H](NC(=O)[C@H](Cc1c[nH]c2ccccc12)NC(=O)CNC(=O)[C@H](Cc1ccc(O)cc1)NC(=O)[C@H](C)NC(=O)[C@H](CCC(=O)O)NC(=O)[C@H](CCC(=O)O)NC(=O)[C@H](CCC(=O)O)NC(=O)[C@H](CCC(=O)O)NC(=O)[C@H](CCC(=O)O)NC(=O)[C@H](CC(C)C)NC(=O)[C@H](Cc1c[nH]c2ccccc12)NC(=O)[C@@H]1CCCN1C(=O)CNC(=O)[C@@H]1CCC(=O)N1)C(=O)N[C@@H](CC(=O)O)C(=O)N[C@@H](Cc1ccccc1)C(=O)NCC(=O)O	nt	nt	nt	i	i
CN(C)c1nc(NC2CCC(NC(=O)c3ccc(F)c(F)c3)CC2)nc2ccccc12 (stereo unspecified)	nt	nt	nt	i	i
CC1=NN(c2ccccc2)C(=O)C1N=Nc1ccc(C)cc1 (stereo unspecified)	i	i	i	i	i
COc1ccc(-c2ccc(/C=C3/C(=N)N4C=CSC4=NC3=O)o2)c([N+](=O)[O-])c1	?	i	1.78µM	?	i
CC(C)(C)c1ccc(C(=O)NC(=S)Nc2nc3c(s2)CCCC3)cc1	i	i	?	i	i
COc1ccc(-c2nc3c(c4c2C[C@H](c2ccccc2)OC4)CN(S(=O)(=O)c2ccc4c(c2)OCCN4C)CC3)c(C)c1	i[11.6 µM]	i[11.6 µM]	i[11.5 µM]	i[11.2 µM]	i[11.2 µM]
CC(=O)Nc1ccc(N2N=C(C)C(N=Nc3ccccc3)C2=O)cc1 (stereo unspecified)	i	i	4.47µM	i	i
COc1ccc(Nc2nc(-c3ccccc3)nc3ccccc23)cc1S(=O)(=O)N1CCOCC1	13µM[quencher]	25µM	nt	i	i
CC1(OC(=O)c2cccs2)C(=O)C=C2C=C(c3ccc(C#N)cc3)OC=C2C1=O (stereo unspecified)	i	?	28µM	i	i
CCc1ccccc1NC(=O)Cn1c(=O)c2cccn2c2ccc(F)cc21	i	i	i	?	i
Cc1ccc(C)c(N2CCN(CCCNC(=O)Cn3c(-c4cccs4)cc4ccccc43)CC2)c1	i	i	?	i	i
O=C(CCCN1C(=O)/C(=C/c2ccco2)SC1=S)Nc1cccc(C(=O)O)c1	i	i	15.8µM	i	i
Cc1ccc2nc(CN3CCN(C(=O)Nc4ccc(F)cc4)CC3)oc2c1	i	i	i	i	i
C=CCCC	nt	nt	nt	i	i
CCC(C)c1ccc(C2C3=C(Nc4nc(N)[nH]c(=O)c42)c2ccccc2C3=O)cc1 (stereo unspecified)	?	i	?	i	i
COc1ccc(OC)c(NC(=O)c2cc3c(Cl)nc4ccccc4c3s2)c1	i	i	i	i	i
CC(C)(C)c1ccc(OCCn2cc(C(=O)c3ccco3)c3ccccc32)cc1	?	?	i	i	i
Nc1nonc1C(=O)N/N=C/c1cccc([N+](=O)[O-])c1	i	i	i	i	i
C/C(O)=C(\N=Nc1cc(C)ccc1O)C(N)=O	?	i	10µM	i	i
CC(=O)Cn1ncc(Br)c(Br)c1=O	i	?	?	i	i
Cc1ccc(Nc2nc(-c3ccccc3)nc3ccccc23)cc1	10µM[quencher]	18µM	?	i	i
O=C1/C(=C/c2cccnc2)CCc2c1[nH]c1ccccc21	i	i	7.1µM	i	i
COc1ccc(Nc2nc(-c3cccs3)cs2)c(OC)c1	15.8µM[quencher]	i	11.2µM	i	i
CC(=O)c1ccc(NC(=O)CC2Nc3cccc4cccc(c34)NC2=O)cc1 (stereo unspecified)	25µM[quencher]	?	14µM	i	i
Cc1ccc(CNc2nc(-c3cccs3)nc3ccccc23)cc1	?	39.8µM	i	i	i
SMILES	Tau fluor counter	Tau fibril FP	Tau ThT inhib	TR SRC2 fluor cs	TRb-SRC2 inh
Cc1ccc(NCCC(=O)c2cccc([N+](=O)[O-])c2)c(C)c1	16µM[quencher]	?	?	i	i
Cc1[nH]c2ccccc2c1C(c1ccccc1)c1ccc(Cl)s1 (stereo unspecified)	7.08µM[quencher]	?	?	i	i
NC1=NC(=O)/C(=C\c2ccc(O)c([N+](=O)[O-])c2)S1	i	i	?	i	i
CN(C)c1ccc(NC(=O)Cn2cc(S(=O)(=O)Cc3cccc(Cl)c3)c3ccccc32)cc1	?	i	?	i	i
CC(Cl)(Cl)C(=O)OCCOc1cc(Cl)c(Cl)cc1Cl	nt	nt	nt	i	i
C/C(N)=C(/C#N)C(=O)CSc1nc2cc(Cl)ccc2s1	?	?	?	i	i
COc1ccc(CCNC(=O)c2cnc3sc(N4CCC(C)CC4)nn3c2=O)cc1OC	i	i	i	i	i
Cc1cc(C)c(C#N)c(Cl)n1	i	i	i	i	i
Cc1ccn2c(Nc3ccc4c(c3)OCO4)c(-c3ccc(N(C)C)cc3)nc2c1	?	i	?	i	i
CC(C)CO/N=C1/C[C@@H](O)[C@@H](O)[C@@H]2[C@@H]3C(=O)N([C@@H](C)c4ccccc4)C(=O)[C@H]3CC[C@@H]12	i[11.6 µM]	i[11.6 µM]	i[11.5 µM]	i[11.2 µM]	i[11.2 µM]
Cc1ccc(C(=O)/C=C/c2cn(CN3CCN(C)CC3)c3ccccc23)cc1	14.1µM[quencher]	i	?	i	i
CC(C)C(=O)OCC(=O)Nc1ccc(N=Nc2ccccc2)cc1	?	?	7.9µM	i	i
Oc1ccc(N=C/C=C/c2cccc(Br)c2)cc1-c1nc2ccccc2s1	?	i	6.3µM	i	i
CCOC(=O)c1ccc(NC(=O)C(C)N2C(=O)c3ccccc3C2=O)cc1 (stereo unspecified)	i	i	i	i	i
COc1cc(OC)c(NC(=O)NCCn2nnc3cc(S(=O)(=O)N(C)C)ccc32)cc1Cl	i	i	i	i	i
Cc1ccsc1C=Nc1ccc(O)cc1	?	11.2µM	3.55µM	i	31.6µM
COc1ccc(C2/C=C\CN(C(=O)C3CCCCC3)C(Cc3ccccc3)C(=O)N2Cc2ccc(F)cc2)cc1 (stereo unspecified)	nt	nt	nt	i	i
O=C1/C(=C/c2ccc(F)cc2)SC(=S)N1Nc1ncc(C(F)(F)F)cc1Cl	i	i	?	i	i
CCCCn1c(N)c(-c2nc3ccccc3o2)c2c([N+](=O)[O-])nn(CC)c(=O)c21	i	i	i	i	i
Cc1ccc(N2C(=O)CS/C2=C(\C(Cl)=C(Cl)Cl)[N+](=O)[O-])cc1	?	?	25µM	i	i
COC(=O)c1cc(=O)nc2sc3cc(OC)ccc3n12	i	i	i	i	i
COc1ccc2nc(NC(C)=O)sc2c1	i	i	i	i	i
O=C(O)c1ccc(N/N=C/c2cn(Cc3ccccc3F)c3ccccc23)cc1	?	i	14µM	i	i
CC(C)[C@@H](OCc1ccccc1)[C@H](C)CO/N=C1/[C@H]2OC2[C@@H](O)[C@H]2[C@H]1CCn1c(=O)n(-c3ccccc3)c(=O)n12 (stereo partly specified)	i[11.6 µM]	i[11.6 µM]	i[11.5 µM]	i[11.2 µM]	i[11.2 µM]
Cc1ccccc1NS(=O)(=O)c1ccc2[nH]cc(C(=O)NC3CCCCC3)c(=O)c2c1	?	28.2µM	i	i	i
COc1ccc(OCCSCc2nnc(NC(=O)Nc3ccc(Cl)cc3)s2)cc1	i	28µM	i	i	i
CCN(c1cccc(C)c1)S(=O)(=O)c1cc2c(cc1C)n(C)c(=O)c(=O)n2C	i	i	i	i	i
COc1cc(/C=C2\COC/C(=C\c3cc(OC)c(OC)c(OC)c3)C2=O)cc(OC)c1OC	i	?	8.91µM	i	i
Nc1ccc(N=Nc2ccc(N)cc2)cc1	i	i	11µM	i	i
CS(=O)(=O)N(CC(=O)NCC1CCCO1)c1cccc(Cl)c1 (stereo unspecified)	i	i[2.34 µM]	5µM	i	i
